Drawing on PubChem BioAssay AID1240 (Sanford-Burnham Center for Chemical Genomics, 2008), this text covers displacement for 112 molecules.

SMILES strings stand for the structures. In all, about 50,000 compounds went through this assay and about 800 (1.6%) showed an effect of 50% or more. Many of the other results were omitted from the sample, so strong results are more common in it than they were.

Bcl-2-like protein 10 (Homo sapiens), sequence (Q9HD36 whole entry, looked up): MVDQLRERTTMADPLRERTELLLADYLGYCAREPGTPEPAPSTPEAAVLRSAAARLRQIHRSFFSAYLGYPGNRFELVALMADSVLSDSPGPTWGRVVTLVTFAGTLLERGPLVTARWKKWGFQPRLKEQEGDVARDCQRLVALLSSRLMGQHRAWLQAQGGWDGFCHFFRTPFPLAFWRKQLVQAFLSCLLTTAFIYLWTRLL

This assay addresses Bcl-2-like protein 10 (Homo sapiens) (UniProt Q9HD36). As to the kind of experiment: TR3 peptide-Bcl-B binding displacers, biochemical primary FP assay, phenotype converters (AID 1240).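 Further: 0% = Bcl-B with tracer peptide and DMSO and 100% = tracer peptide lacking Bcl-B.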 To be noted: GST-Bcl-B / FITC-TR3 peptide fluorescence polarization; stronger effect = higher value; compound at 3.75 mg/L.
Consider `COc1cc(CN2CCN(Cc3ccccn3)CC2)cc(OC)c1OC`, for which the displacement is -5.1%. Next, `COc1ccc(OCC(O)CN(C)S(=O)(=O)O)cc1` (configuration not stated): -6.7%. For `COc1ccc(Cl)cc1N=Cc1c(O)[nH]c(=O)[nH]c1=O`, the displacement came to 10.3%. Turning to `COc1ccccc1C(=O)Nc1ccc2oc(-c3cccc(C)c3)nc2c1`, the displacement stood at 1.6%. Next, `CC(=O)OC1CC(C)(C)N([O])C(C)(C)C1`: 5.8%; `COc1ccc(-n2nc3ccc(NC(=O)COc4ccccc4Cl)cc3n2)cc1`: 19.9%.

`Cc1ccc2oc(-c3cc(N)ccc3O)nc2c1`: the displacement is 5.4%. For the molecule `CCOC(=O)C1=C(C)N=c2s/c(=C\c3ccc(C)o3)c(=O)n2C1c1cccc(OC)c1` (configuration not stated), the displacement amounted to 73.3%. For the molecule `Cc1ccc(OCCOc2ccc(Br)cc2C=C2C(=O)NC(=S)NC2=O)cc1`, the displacement turned out to be -23.5%.

With `C=CCc1ccccc1OCCn1cc(C=C2C(=O)NC(=O)NC2=O)c2ccccc21`, the displacement was -6.7%. `Fc1ccccc1-c1nc(-c2ccc(Br)cc2)no1`: the displacement was 4.3%. Then `O=C(/C=C\Nc1ccc2c(c1)OCO2)c1ccc(F)cc1`, with -2.4%.

In the case of `COc1cccc(/C=C2/SC(=S)N(CCC(=O)Nc3c(C)n(C)n(-c4ccccc4)c3=O)C2=O)c1`, the displacement is 7.7%. Next, `Clc1ccc(N2CCN(N=Cc3c(Cl)cccc3Cl)CC2)cc1`: 8.5%; `Cc1cc(C)c(S(=O)(=O)NCC2CCCO2)c(C)c1` (configuration not stated): -8%. Then `O=C1/C(=C\c2cccc(Br)c2)SC(=S)N1c1cccc(C(F)(F)F)c1`, with 18.2%. `O=C1NC(=Nc2ccc(O)cc2)S/C1=C\c1ccc(F)cc1`: the displacement is 7.7%.

As to `Cc1ccc(NC(=O)CN(c2ccc(Oc3ccccc3)cc2)S(C)(=O)=O)cc1`, the displacement was 5.1%. Then `O=C(Nc1ccc2c(c1)OCCO2)c1cc2ccccc2o1`, with -6.3%. `COc1ccc(-n2nc3cc(C)c(NC(=O)c4cc(Cl)ccc4OC)cc3n2)cc1`: the displacement is -5.3%.

As to `O=c1nc(/C=C/c2ccc(-c3ccc([N+](=O)[O-])cc3Cl)o2)cc(C(F)(F)F)[nH]1`, the displacement is 11.9%. In the case of `COc1ccc(NC(=O)C2=C(C)NC(=O)NC2c2cccc(Cl)c2)cc1` (configuration not stated), the displacement was 83.7%. Next, `CC(Oc1ccccc1)C(=O)N1CCC(Cc2ccccc2)CC1` (configuration not stated): 3.1%; `COc1ccc(/C=C2\SC(=NCc3ccccc3)N(Cc3ccccc3)C2=O)cc1C(=O)O`: 78%. Then `C/C(=N/NC(=O)c1sc2cc(F)ccc2c1Cl)c1cccs1`, with 132%.

Consider `CC1=NN(C(=O)c2ccc([N+](=O)[O-])cc2)C(O)(C(F)(F)F)C1` (configuration not stated), for which the displacement is 6.8%. Next, `CC(C)(C)C1(O)CC(c2ccccc2)=NO1` (configuration not stated): 18.6%; `COc1ccc(C=C2C(=O)N(c3ccc(C)cc3)C(=S)N(c3ccc(C)cc3)C2=O)cc1C(=O)O`: 15%; `CCCCOc1ccc(N2C(=O)c3cccc4cccc(c34)C2=O)cc1`: 0.2%. Then `Cc1ccccc1NC(=O)CN(c1ccc(Oc2ccccc2)cc1)S(C)(=O)=O`, with 1.7%.

For the molecule `COc1ccc(/C=C/C(=O)NCc2ccc(C)cc2)cc1OC`, the displacement came to 9.4%. As for `Cc1cc(-n2cc(C=O)c(-c3ccccc3)n2)nc2ccccc12`, the displacement stood at 75.4%. Take `N#CC(C#N)=Cc1ccc(-c2ccc(S(N)(=O)=O)cc2)o1`: the displacement is -0.4%. Then `CCO/C=C1\C(=O)N(CC)c2ccccc21`, with 19.1%; and `C=CCc1ccccc1OCCOc1ccc(Br)cc1/C=C1/SC(=S)N(C)C1=O`, with -1.8%; and `CC(C)c1nnc(NC(=O)Nc2ccc(Cl)cc2)s1`, with 2.3%. For the molecule `O=C(/C=C/c1ccc(-c2cccc(Br)c2)o1)c1ccco1`, the displacement worked out at 11.8%. Then `O=C(/C=C/c1ccc([N+](=O)[O-])cc1)NC(=S)Nc1ccccc1Cl`, with -3.4%; and `Cc1nc(C)c(/C(O)=C/c2nc3ccccc3[nH]c2=O)o1`, with -8.5%; and `Cn1c(=O)cc2c3c(c(N)ccc31)C(=O)c1ccccc1-2`, with 139%. `O=C(Cn1cc(/C=C2\NC(=S)NC2=O)c2ccccc21)Nc1ccccc1`: the displacement is -41.9%. Regarding `CCOC(=O)C1=C(C)NC(=O)CC1c1cc2c(cc1Br)OCO2` (configuration not stated), the displacement was found to be -6.4%.

As for `Nc1cc(-c2ccc(Br)cc2)nn1Cc1ccc(Cl)cc1`, the displacement was -1.3%.

Turning to `COc1cc(Br)cc(/C=C(\C#N)C(=O)NC2CCCCC2)c1O`, the displacement was found to be -5.3%. `CS(=O)(=O)N(CC(=O)Nc1ccc(Cl)cc1)c1ccc(Br)cc1`: the displacement was found to be 3.3%. Next, `COc1ccc(C(=O)N2CCN(Cc3cccc4ccccc34)CC2)cc1OC`: -5.2%; `C=CCN1C(=O)/C(=C\c2ccc(OCc3ccccc3Cl)cc2)SC1=S`: 95.7%. Then `COc1cccc(NC(=O)CCN2C(=O)/C(=C/c3ccc(C)cc3)SC2=S)c1`, with 39.1%; and `Nc1nnc2c(n1)-c1ccccc1C2=O`, with 1%. Then `C=CCc1cccc2cc(C(=O)Nc3ccc(NC(C)=O)cc3)c(=O)oc12`, with -13.3%; and `CCOC(=O)C1=C(C)N=c2s/c(=C\c3ccc(OC)c(OC)c3OC)c(=O)n2C1c1ccc(Cl)cc1` (configuration not stated), with 152%; and `CC1=C(C(=O)Nc2ccc(Br)cc2)C(c2ccccc2Br)NC(=S)N1` (configuration not stated), with -7%.

As for `Cc1ccc(OCCOc2ccccc2/C=C2/SC(=S)N(C)C2=O)cc1`, the displacement is 3.3%. As to `N#Cc1c(N)sc2c1CCN(Cc1ccccc1)C2`, the displacement is 3.4%. Then `CC1(C)Nc2ccccc2N(CCC(=O)N2CCOCC2)C1=O`, with 9%; and `COCCNC(=O)c1nn2c(C(F)(F)F)cc(-c3ccc(OC)cc3)nc2c1Cl`, with -2.4%. Next, `O=C(Oc1cccc(/C=C2/SC(=S)N(c3ccccc3)C2=O)c1)c1ccco1`: -17.2%. Next, `COc1ccc(/C=C/C(=O)NC(C)Cc2ccccc2)cc1OC` (configuration not stated): -5.6%; `CC(=O)c1cccc(NC(=O)c2ccc(-c3ccc(Cl)cc3Cl)o2)c1`: -4.6%; `O=Cc1cccc(OCc2ccccc2F)c1`: -0.4%. `N#Cc1c(NCc2ccccc2)ncc2c1Nc1ccccc1C2`: the displacement is 112%.

`O=C1NC(=O)N(c2ccc(Cl)cc2)C(=O)/C1=C/c1ccc(O)c(Br)c1`: the displacement turned out to be -8.4%. On to `CCc1ccccc1N1C(=O)CC(Sc2nc(C)cc(C)n2)C1=O` (configuration not stated), for which the displacement was 10.8%. Then `O=c1/c(=C/c2cc([N+](=O)[O-])ccc2Cl)sc2nc3ccccc3n12`, with -7.5%; and `CC(=O)NC1=NC(=O)/C(=C\c2cn(C)c3ccccc23)S1`, with 123%; and `COc1c(Br)cc(Br)cc1/C=c1\sc2nc3ccccc3n2c1=O`, with 21.9%. Regarding `Cc1ccsc1/C=C1\SC(=S)N(c2ccccc2)C1=O`, the displacement worked out at 126%. With `Cc1ccc(C(=O)N/C(=C/c2ccc(Br)cc2)C(=O)NN)cc1`, the displacement was -31.6%. Next, `CCC(C)c1ccccc1OCCn1cc(/C=C2/SC(=S)NC2=O)c2ccccc21` (configuration not stated): 128%; `CCOc1ccc2c(=O)c(-c3nc4ccccc4s3)coc2c1`: 7.8%; `CCOC(=O)C1=C(O)/C(=C/c2cccc(Br)c2)SC1=Nc1ccc([N+](=O)[O-])cc1`: 63.1%. Turning to `O=c1/c(=C/c2ccc(Sc3ccccc3)o2)sc2nc3ccccc3n12`, the displacement stood at 48.5%. Consider `O=C(Nc1ccc2nc(SCCOc3ccccc3)sc2c1)c1ccccc1Cl`, for which the displacement is -3.4%. Consider `O=C(Nc1ccc(Nc2ccccc2)cc1)c1ccc(Cl)cc1Cl`, for which the displacement came to -13.5%. Next, `COc1ccc(CCNC(=O)C2CN(S(=O)(=O)c3ccccc3)CCN2S(=O)(=O)c2ccccc2)cc1OC` (configuration not stated): -2.8%; `O=C(/C=C/c1cccc([N+](=O)[O-])c1)Nc1ccc(-c2nc3ccccc3o2)cc1`: -5.2%; `COc1cccc(OC)c1C(=O)Nc1ccc(C(=O)Oc2ccccc2)c(O)c1`: -9.1%. On to `COc1ccc(OC)c(/C=C(\C#N)c2ccc([N+](=O)[O-])cc2)c1`, for which the displacement was found to be 4%.

With `CN1CCN(C(=O)CCN2C(=O)c3cccc4cccc(c34)C2=O)CC1`, the displacement is 18.2%. Next, `CCCC1=NN2C(=N)/C(=C/c3ccc(-c4ccc(Cl)cc4Cl)o3)C(=O)N=C2S1`: 74.7%; `C=CCN1C(=O)/C(=C\c2ccc(C(=O)OC)cc2)SC1=S`: 7.8%.

Turning to `COc1ccc(Cl)cc1/C=C(/C#N)C(=O)Nc1cccc(Br)c1`, the displacement was determined as 14.8%. Next, `O=C(Nc1ccc(-c2nnc(-c3ccccc3)o2)cc1)c1cccs1`: 15.3%; `O=C(Oc1cccc(-c2cnc3ccccc3n2)c1)c1cccc(S(=O)(=O)N2CCOCC2)c1`: 225%. Next, `CCCOc1ccc(Br)cc1/C=C(/C#N)c1nc2ccc(C)cc2[nH]1`: 69.3%; `COc1cc(/C=C2\C(=O)NC(=O)N(c3ccc(Cl)cc3)C2=O)cc(Cl)c1OC`: -2.2%.

For `C=CCNC(=O)c1ccc(OCc2ccccc2)cc1`, the displacement amounted to 10.2%.

With `COc1ccc(C2CC(C(F)(F)F)n3ncc(C(=O)NC(C)(C)C)c3N2)cc1` (configuration not stated), the displacement is 3.6%.

In the case of `CCOC(=O)c1ccccc1N(C(=O)C(F)(F)F)C1C=CS(=O)(=O)C1` (configuration not stated), the displacement amounted to -3.1%. Regarding `CCN(CC)c1ccc(/C=C2/C(=O)NN(c3ccc(C)c(Cl)c3)C2=O)c(O)c1`, the displacement was 59.2%.

With `CCCC1=NN2C(=N)/C(=C/c3ccc(-c4ccc(F)cc4)o3)C(=O)N=C2S1`, the displacement is 135%. Next, `CC(=O)N/C(=C\c1ccccc1)C(=O)NC(CC(C)C)C(=O)O` (configuration not stated): -2.1%.

With `O=c1c2c(nc3cc(-c4ccco4)[nH]n13)CCS2`, the displacement was found to be 78.9%. For `CCOC(=O)C1=C(C)NC(=O)NC1c1cc(OC)c(OC)c(OC)c1` (configuration not stated), the displacement was 9.3%. In the case of `O=C(Nc1ccccc1F)c1ccc(CSc2ccc(Cl)cc2)cc1`, the displacement amounted to 6%. On to `O=C1c2ccccc2C(=O)c2c1cc(Cl)cc2N1CCCCC1`, for which the displacement was 2.8%. Consider `COc1ccc(Cl)cc1NC(=O)c1cc(-c2cccs2)nc2ccccc12`, for which the displacement is 8.5%. Next, `O=[N+]([O-])c1ccc(-n2ncnc2-c2ccc(F)cc2)cc1`: 10.5%; `Cc1cccnc1NC(=O)c1cc2c(ccc3ccccc32)oc1=O`: 93%.

Take `CCOc1ccccc1C(=O)Nc1ccc(N2CCOCC2)cc1`: the displacement is 3.2%. Then `COc1ccc(/C(N)=N/OC(=O)c2ccc(C)c([N+](=O)[O-])c2)cc1`, with -1.8%. Then `COC(=O)c1ccccc1P(C)(C)=O`, with 1%; and `OC(CNCc1ccccc1)(c1ccccc1)c1ccc(Cl)cc1` (configuration not stated), with -9.4%. Consider `CC(C)CC(NC(c1ccccc1)(c1ccccc1)c1ccccc1)C(=O)O` (configuration not stated), for which the displacement is 8.9%.

Regarding `CN1CCN(C(=O)CCN2C(=O)/C(=C/c3cccs3)SC2=S)CC1`, the displacement is 0.2%. Next, `O=C(/C=C/c1ccccc1)C1=C(O)C(=O)N(c2ccccc2)C1c1ccccc1F` (configuration not stated): 2%; `CC1CCc2c(nc3ccccc3c2C(=O)O)C1` (configuration not stated): -14.7%. Take `Cc1ccsc1/C=C(/C#N)c1nc(-c2ccc(-c3ccccc3)cc2)cs1`: the displacement was found to be 3.1%. Then `COc1ccc(C(=O)Nn2cc3cc([N+](=O)[O-])ccc3n2)cc1`, with -9.5%. Take `Cc1ccc(N(CC(=O)N(Cc2ccccc2)Cc2ccccc2)S(C)(=O)=O)cc1`: the displacement was determined as -7.5%. Next, `O=C1NC(=O)N(c2ccc(Cl)cc2)C(=O)/C1=C/c1ccc(-c2ccc(Cl)c(C(=O)O)c2)o1`: 72.5%. Turning to `COc1ccccc1C1=N/C(=C\c2ccc3c(c2)OCO3)C(=O)O1`, the displacement was 111%.
